Hits are enriched below; roughly 2.3% of the tested compounds scored in any of these assays.
Tau fluor cs: counter-screen for tau fibril formation inhibitors. tau K18 P301L Alexa594 fluorescence, heparin fibrillization. Potency, µM (doses to about 57.7 µM), for inactives: at the highest dose activity change, negative = decrease. 280,000 compounds, 0.93% hits. AID 1463; note: potency is the fitted concentration of half-maximal effect; nearly all actives have a fitted effect of over 55% in size
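Human K18 P301L tau (15 uM unlabeled plus 0.24 uM Alexa 594-labeled, final) in 100 mM sodium acetate pH 7 was mixed with compound and 20 uM heparin and incubated 6 hr at 37 C.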
Tau fibril FP: inhibitors of human tau fibril formation; Potency, µM (highest dose often 57.7 µM), without a hit: top-dose activity, negative = inhibition, usual class: inhibitors; 280,000 compounds, 0.39% hits; K18 P301L tau heparin fibrillization, Alexa594 FP, 6 h; P10636; note: potency is the fitted concentration of half-maximal effect; nearly all actives have a fitted effect of over 55% in size
Target sequence (P10636 561-689 P618L limits assumed): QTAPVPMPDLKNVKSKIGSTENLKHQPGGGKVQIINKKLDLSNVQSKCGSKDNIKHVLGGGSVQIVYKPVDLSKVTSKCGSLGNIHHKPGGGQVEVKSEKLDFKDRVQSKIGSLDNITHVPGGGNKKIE
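Steps: dispense K18 P301L tau (15 uM plus 0.24 uM Alexa 594 tracer, final) in pH 7 sodium acetate; add compound; add heparin (20 uM final); incubate 6 hr, 37 C; add ThT (30 uM final); after 1 hr ambient, read FP.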
FBPA coupling cs: inhibits coupling enzyme system, counter-screen for aldolase hits. AID 2472. coupling enzyme system counterscreen, AmpLite Red fluorescence. 290,000 compounds, 0.67% hits. activity change, negative = inhibition, % at 58.2 µM, hits read low; in the data active = activity change below about -30%
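Counterscreen lacking aldolase: glyceraldehyde-3-phosphate coupling-enzyme reagent preincubated 10 min at RT with compound (at 57.5 uM final), then substrate/coupling system with AmpLite Red added; fluorescence read at 525/598 nm after 20 min RT.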
Tau fibril ThT: inhibitors of human tau fibril formation, thioflavin T binding; P10636; recombinant tau K18 P301L, heparin-induced fibrillization, ThT fluorescence; Potency, µM (doses to about 57.4 µM), without a hit: at the highest dose activity, negative = inhibition, usual class: inhibitors; 270,000 compounds, 2.1% hits; AID 1460; note: potency is the fitted concentration of half-maximal effect; nearly all actives have a fitted effect of over 55% in size
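Fibril formation assay: tau K18 P301L at 15 uM with trace Alexa 594 label, heparin inducer 20 uM, pH 7 sodium acetate buffer, 37 C for 6 hr; endpoint ThT signal.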
USP1 inh: inhibitors of human USP1/UAF1 deubiquitinase; O94782; recombinant USP1/UAF1, Ub-Rhodamine cleavage fluorescence; Potency, µM (series often up to 57.1 µM), for the others: at the top dose activity change, negative = inhibition, usual class: inhibitors; 390,000 compounds, 0.23% hits; AID 743255; note: potency is the fitted concentration of half-maximal effect; nearly all actives have a fitted effect of over 60% in size
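Step one: compound is pinned into 1nM USP1/UAF1 in HEPES pH 7.8 buffer with TCEP. Step two: 15 min room-temperature incubation. Step three: Ub-Rho (150nM final) starts cleavage, tracked by fluorescence over six one-minute reads.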
Starred values were filed as active, the others as inactive; ? = inconclusive; · = not tested or not shown; [ ] = dose if it differs, or a comment. Unless noted, calls come from the whole dose curve; as a rule, active = well fitted curve in the direction sought with a large enough effect; inconclusive = small, poorly fitted or top-dose-only effect, or another doubt; inactive = no such curve, though single readings can be large; an effect the other way counts as inactive or inconclusive. % is set by controls: 0 for no effect and ±100 for the full control effect.

SMILES	Tau fluor cs	Tau fibril FP	FBPA coupling cs	Tau fibril ThT	USP1 inh
NC(=S)N/N=C/c1coc2ccc(Br)cc2c1=O	-14%	-2%	-1	·	-23%
O=C(Nc1ccc(Br)cc1)C(Cc1ccccc1)NS(=O)(=O)c1cccc2nsnc12 (stereo not drawn)	-13%	-15%	·	10%	5%
COc1cccc(Nc2cc(-c3ccccc3)nc(C)n2)c1	28µM*[quencher]	-9%	·	?	?
O=C(O)CCCn1cc(NC(=O)c2cc(F)c(F)cc2Cl)cn1	12%	-6%	-34*	18%	-9%
O=C1C=C(NCc2ccccc2)CCC1	4%	0%	0	2%	-18%
O=C(Cn1ncc2c3ccccc3n(Cc3ccccc3)c2c1=O)NCCCN1CCCCC1	-10%	0%	·	-12%	-8%
CC(NCc1ccc(F)cc1)C(=O)NC1CCCCC1 (stereo not drawn)	-21%	-20%	-2	32µM*	-7%
C=CCN1C(=O)/C(=C2/C(=O)N(CC(=O)O)c3ccccc32)S/C1=N/c1nccs1	?	-19%	0	7.1µM*	·
CSc1nc(=NC(C)=O)ss1	-22%	?	4	25µM*	-9%
COc1cc(CNC(=O)c2sc3ncccc3c2-n2cccc2)cc(OC)c1OC	-18%	-4%	·	-8%	-20%
COC(=O)C1C2CC3c4[nH]c5cc(OC)ccc5c4CCN3CC2CC(OC(=O)c2cc(OC)c(OC)c(OC)c2)C1OC (stereo not drawn)	?	7%	-19	?	·
Cc1cc(C(=O)O)c2c(=O)n(C)c(=O)n(C)c2n1	-8%	-12%	·	-3%	-30%
COc1ccccc1NC(=O)c1sc2nc(-c3ccco3)ccc2c1N	?	9%	-1	?	-4%
CC(C)Oc1cccc(C(=O)NC(=S)Nc2ccc(N3CCN(C)CC3)cc2)c1	?	?	-4	?	-12%
Cc1cc(/C=N/Nc2ccc([N+](=O)[O-])cn2)c(C)n1-c1ccc(C(=O)O)cc1	?	?	-7	4.5µM*	-2%
CC(O)[C@@H]1NC(=O)[C@H](CCCN)NC(=O)[C@@H](Cc2c[nH]c3ccccc23)NC(=O)[C@H](Cc2ccc(O)cc2)NC(=O)[C@@H](NC(=O)[C@H](N)Cc2ccccc2)CSSC(C)(C)C(C(=O)N[C@H](C(N)=O)[C@@H](C)O)NC1=O (stereo partly drawn)	·	·	0	·	·
Cc1sc2ccccc2[n+]1CC(=O)c1ccccc1	·	·	-1	·	-22%
CCOC(=O)c1cnc2ccc(Cl)cc2c1NCCN(C)C	8%	11%	-57*	10%	-11%
Cc1nc2c(C(=O)NCCc3ccccc3)c[nH]n2c(=O)c1Cc1ccc(F)cc1Cl	-22%	3%	·	?	-17%
Oc1ccc2ccccc2c1C1Nc2cccc3cccc(c23)N1	14µM*[quencher]	-2%	-10	28µM*	-7%
CC1CCC2C(=O)N3C(CCC(C)[C@@H]3c3ccc(Br)cc3)C(=O)N2C1c1ccc(Br)cc1 (stereo partly drawn)	-5%[11.6 µM]	7%[11.6 µM]	7	-8%[11.5 µM]	·
COc1cc(-c2nc3ccc(C)cn3c2Nc2ccc3c(c2)OCCO3)ccc1O	16µM*[quencher]	10%	2	?	-19%
COC(=O)c1ccc(NC(=O)CC2C(=O)N(c3ccc(Cl)cc3)C(=O)N2Cc2cccs2)cc1 (stereo not drawn)	?	?	·	-5%	0%
CC(C)c1nn2c(=O)cc(COC(=O)c3cccc(NC(=O)c4cccs4)c3)nc2s1	-2%	?	·	?	-20%
CCCOc1ccc(NC(=O)CC2C(=O)N(c3ccc(C)cc3)C(=O)N2Cc2cccc(OC)c2)cc1 (stereo not drawn)	-14%	-5%	·	?	-5%
SMILES	Tau fluor cs	Tau fibril FP	FBPA coupling cs	Tau fibril ThT	USP1 inh
Cc1nn(-c2ccccc2)c(N)c1N=Nc1cccnc1	-11%	-2%	2	?	-14%
COc1cccc2[nH]c3ccccc3c(=O)c12	·	·	-2	·	-20%
CCOc1ccc(NC(=O)Cn2c(=O)cc(C)c3c(C)nn(-c4ccc(CC)cc4)c32)cc1	8%	-10%	·	6%	-27%
CCOC(=O)c1cccc(NS(=O)(=O)c2ccc3[nH]c4c(c3c2)CCCC4)c1	10µM*[quencher]	-2%	·	-1%	-20%
O=c1[nH]n2c(=O)c3c([nH]c2c1N=Nc1cccc(C(F)(F)F)c1)CCCC3	-25%	0%	6	2.8µM*	?
COc1ccccc1C(=O)Nc1sc(Nc2ccccc2)nc1C(N)=O	7.1µM*[quencher]	?	·	3.2µM*	-15%
ClCc1csc(N/N=C/c2cccs2)n1	?	?	3	18µM*	·
Cc1cc(O)c(C=O)c2c1C(=O)Oc1c(CO)c(O)c3c(c1O2)C(O)OC3=O (stereo not drawn)	?	16µM*	6	?	?
CC(C)C[C@H](NC(=O)[C@H](Cc1c[nH]c2ccccc12)NC(=O)[C@H](CCCCN)NC(=O)CNC(=O)[C@H](CC(C)C)NC(=O)[C@H](CO)NC(=O)[C@@H](N)Cc1cnc[nH]1)C(=O)NCC(=O)N[C@@H](Cc1cnc[nH]1)C(=O)N1CCC[C@H]1C(=O)N[C@@H](CC(=O)O)C(=O)N[C@@H](CCCCN)C(=O)N[C@@H](Cc1ccccc1)C(=O)O	·	·	1	·	·
CCN1CCN(c2cc(C)c3cc(NC(=O)/C=C/c4cccc(Cl)c4)ccc3n2)CC1	3.5µM*[quencher]	3%	·	3.2µM*	-25%
COc1ccccc1-c1c(-c2ccc(OCC(=O)NN)cc2O)n[nH]c1C(F)(F)F	?	-2%	0	-6%	-8%
Cn1cc(S(=O)(=O)c2ccc(Cl)cc2)c(=O)c2cc(F)c(N3CCOCC3)cc21	-7%	-9%	·	2%	6%
Cc1ccc(N=Cc2cc(Br)cc(Cl)c2O)cc1	-11%	?	-3	18µM*	?
COc1cc(-c2nc3cccc(C)n3c2Nc2ccc3c(c2)OCCO3)ccc1O	18µM*[quencher]	4%	·	?	-16%
CCn1c(SCC(=O)N/N=C/c2c[nH]c3ccccc23)nnc1-c1ccc(C(C)(C)C)cc1	18µM*[quencher]	-4%	4	?	-12%
Cc1ccc(C)c(N2CCN(S(=O)(=O)c3cc(C(=O)Nc4ccc(Oc5ccccc5)cc4)ccc3F)CC2)c1	2%	?	·	10%	-18%
CCN(CC)c1ccc(C(=O)N2CCc3c([nH]c4ccccc34)C2c2ccc(F)cc2)cc1 (stereo not drawn)	-6%	5%	·	-4%	-21%
O=C(Nc1ccc(N2CCCC(O)C2)cc1)c1snc2c(=O)[nH]cnc12 (stereo not drawn)	-29%	0%	2	3.5µM*	?
O=C1c2ccccc2-c2nc3ccccc3nc21	?	?	-7	20µM*	?
